Assay [1] is described as follows: growth inhibition of DIPG glioma cells, dose response, cell-based, SU-DIPG-XIII, MIPE5.0, CellTiter-Glo, qHTS (AID 1347064; cut-off not given, nearly all actives have AC50 up to about 23 µM;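 for AC50: cells exposed to compound for 48 hours before the viability read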). Particulars: SU-DIPG-XIII viability, CellTiter-Glo ATP luminescence.
Assay [2] is described as follows: JHH-DIPG-1 glioma cell viability, MIPE5.0 library, CellTiter-Glo luminescence, qHTS (AID 1347067; cut-off not given, nearly all actives have AC50 up to about 26 µM;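 note: cells exposed to compound for 48 hours before readout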). The conditions noted are these: JHH-DIPG-1 glioma viability, CellTiter-Glo ATP luminescence. (In general: ATP-based viability assays read luminescence as a measure of living cells.)
A short description of assay [3]: SU-DIPG-XXV glioma cell viability, MIPE5.0 library, qHTS (AID 1347068; cut-off not given, nearly all actives have IC50 up to about 30 µM). On the technique in general: In qHTS, concentration-response curves come from the screen itself.
Assay [4] can be described thus: viability loss in pontine glioma line – cell-based, SU-DIPG-XXV, MIPE5.0, CellTiter-Glo, qHTS, dose response (AID 1347065; cut-off not given, nearly all actives have AC50 up to about 26 µM;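 note: cells exposed to compound for 48 hours before ATP readout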). The conditions noted are these: CellTiter-Glo ATP luminescence.
Assay [5] is described as follows: sensitizers of A549 cells to miR-34 induction, primary screen, imaging, A549 dox-inducible miR-34, nuclei and caspase counts (AID 1347080;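 active = compounds whose cell count with miR-34 switched on is under 0.7 times the count with it off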). Particulars: A549 miR-34 inducible, Hoechst nuclei count, 48 h.
Assay [6] is described as follows: survival rescue of mitochondrial mutant cells in low glucose, primary screen, MELAS cybrids, Rieske KO mouse fibroblasts, CellTiter-Glo (AID 1508586;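 active = mean z-score across replicates of 1.96 or higher in either the MELAS or the Rieske mutant cell line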;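 note: z relative to plate mean and SD of compound and empty wells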).
Assay [7] can be described thus: SU-DIPG-VI glioma cell viability, MIPE4.0 library, CellTiter-Glo luminescence, qHTS (AID 1347066; cut-off not given, nearly all actives have AC50 up to about 30 µM;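 note: cells exposed to compound for 48 hours before readout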). The conditions noted are these: CellTiter-Glo ATP luminescence.
Assay [8] is described as follows: modifiers of HSF1 nuclear foci, imaging, Selleck Cancer Library (AID 1347162; in the data active = plate-normalised HSF1 focus index below about 0.46). Particulars: human cells, at 10 µM; SSMD: measured here: HSF1 foci SSMD mean; cell count: measured here: cell number; plate-normalised HSF1 focus index: stronger effect = lower value.
Assay [9] in a line: ovarian cancer cell viability with rucaparib, profiling panel, oncology-focused library, rucaparib conditional (AID 1508598). The conditions noted are these: patient-derived ovarian cancer cells, CellTiter-Glo viability, 144 h, stronger effect = lower value.
The mark [10] stands for this setting: stronger effect = lower value, cell number ratio, induced over uninduced.
[11] abbreviates: measured here: relative caspase fold change +Dox/-Dox.
[12] abbreviates: measured here: total cells with miR-34 induction, stronger effect = lower value.
[13] abbreviates: measured here: total cells without miR-34 induction.
[14] abbreviates: MELAS cybrid survival, CellTiter-Glo 48 h, stronger effect = higher value.
Setting [15] is: Rieske KO mouse fibroblast survival, CellTiter-Glo 72 h.

Records with an inconclusive call do not appear. The source made the active and inactive calls.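 Rule for the calls, unless noted: active = normalized viability below 100% at a tested concentration; inactive = the rest.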

The AC50 is the concentration at which the activity in the assay is half-maximal. In general, viability refers to a read-out of living cells in per cent, often relative to untreated cells.

`FC(F)(F)c1ccc(CNc2ccc(Cc3c[nH]c4ncc(Cl)cc34)cn2)cn1`: the call in assay [1], in assay [2] and in [3] was inactive.
As to `C[C@@H]1C[C@H](N)C[C@H](c2ccncc2NC(=O)c2ccc(F)c(-c3c(F)cccc3F)n2)C1`, the AC50 in assay [4] was 9.34 µM (active).
In the case of `O=C1CSC(=O)N1C(CCc1ccncc1)COc1ccc(-c2cccc([N+](=O)[O-])c2)cc1` (stereo not drawn), the AC50 in assay [4] and in assay [2] was 18.6 µM (active) throughout.
Take `NCCCC[C@H](NC(=O)[C@@H](NC(=O)[C@H](Cc1c[nH]c2ccccc12)NC(=O)[C@H](CCCCN)NC(=O)[C@H](CCCCN)NC(=O)[C@H](Cc1c[nH]c2ccccc12)NC(=O)[C@H](Cc1c[nH]c2ccccc12)NC(=O)[C@H](CCCCN)NC(=O)[C@@H](N)CCCCN)C(c1ccccc1)c1ccccc1)C(N)=O`: in assay [4], the AC50 was 20.9 µM (active).
Still for that read-out and setting: as for `CCNC1(C(N)=O)CCN(c2ncnc3c2nc(-c2ccccc2Cl)n3-c2ccc(Cl)cc2)CC1`, the figure is 11.8 µM (active); as for `Nc1nc(OC(c2ccc(-c3cccc(F)c3)cc2)C(F)(F)F)cc(-c2ccc(C[C@@H](N)C(=O)O)cc2)n1` (stereo partly drawn), 23.5 µM (active).
`Cc1cc(C)c2c(c1)[C@@H](N(Cc1cc(C(F)(F)F)cc(C(F)(F)F)c1)c1nnn(C)n1)CCCN2CC1CCC(C(=O)O)CC1` (stereo partly drawn): the AC50 in assay [1] is 20.9 µM (active). The result in assay [3] was inactive. Besides, the fold change in assay [5] (setting [10]) is 0.938 (inactive); in assay [5] (setting [11]), 0.636. Further, the cell count was 6920 in assay [5] (setting [12]) and 7380 in assay [5] (setting [13]). For the same compound, the z-score in [6] (setting [14]) was -0.009 (inactive); in [6] (setting [15]) it was -0.0411.
Take `Cc1nn(C)c2c1C(c1ccc(C(F)(F)F)cc1)C(C#N)=C(N)O2` (stereo not drawn): the result in assay [1] and in assay [3] was inactive.
Regarding `CCc1cc(/C(C)=N/OCc2ccc(C3CCCCC3)c(C(F)(F)F)c2)ccc1CN1CC(C(=O)O)C1`, in assay [4], the half-maximal activity concentration (AC50) is 18.6 µM (active). In assay [7], the call was inactive.
Take `N#Cc1ccc(Cn2cncc2CN2CCN(c3cccc(Cl)c3)C(=O)C2)cc1`: the AC50 in [4] is 9.34 µM (active).
In the case of `Nc1ncnc2c1c(COc1cccc(Cl)c1)nn2C1CCOCC1`, the call in assay [1] and in assay [3] was inactive.
Regarding `CN1CCN(c2nc(C3=C(c4c[nH]c5ccccc45)C(=O)NC3=O)c3ccccc3n2)CC1`, the call in [1], in [2] and in assay [3] was inactive. Besides, the fold change in assay [5] (setting [10]) was 0.982 (inactive); in assay [5] (setting [11]), 0.809. For the same compound, the results for the cell count in assay [5] (setting [12]), in assay [5] (setting [13]) and in assay [8] were 8410, 8570 and 7110, respectively. Also, the SSMD in assay [8] came to 1.44. Further, the plate-normalised HSF1 focus index in [8] is 1.09 (inactive). In addition, the z-score in [6] (setting [14]) was -0.37 (inactive); in assay [6] (setting [15]) it was 0.177. In addition, the viability is 105% (inactive) in [9] (at 0.000305 µM, OCI-C5x cells, with rucaparib 10 µM, 100% = cells with rucaparib alone); 102% (inactive) in [9] (at 0.000305 µM, OCI-C5x cells, without rucaparib); 96.2% (active) in assay [9] (at 0.000305 µM, OCI-P5x cells, with rucaparib 20 µM, 100% = cells with rucaparib alone); 83.9% (active) in assay [9] (at 0.000305 µM, OCI-P5x cells, without rucaparib); 116% (inactive) in assay [9] (at 0.00122 µM, OCI-C5x cells, with rucaparib 10 µM, 100% = cells with rucaparib alone); 119% (inactive) in assay [9] (at 0.00122 µM, OCI-C5x cells, without rucaparib). Besides, the viability in assay [9] (at 0.00122 µM, OCI-P5x cells, with rucaparib 20 µM, 100% = cells with rucaparib alone) is 102% (inactive); in assay [9] (at 0.00122 µM, OCI-P5x cells, without rucaparib), 88.4% (active); in assay [9] (at 0.00488 µM, OCI-C5x cells, with rucaparib 10 µM, 100% = cells with rucaparib alone), 112% (inactive); in [9] (at 0.00488 µM, OCI-C5x cells, without rucaparib), 120% (inactive); in assay [9] (at 0.00488 µM, OCI-P5x cells, with rucaparib 20 µM, 100% = cells with rucaparib alone) it was 106% (inactive); in [9] (at 0.00488 µM, OCI-P5x cells, without rucaparib) it was 97.3% (active). Moreover, the viability in [9] (at 0.0195 µM, OCI-C5x cells, with rucaparib 10 µM, 100% = cells with rucaparib alone) was 114% (inactive); in assay [9] (at 0.0195 µM, OCI-C5x cells, without rucaparib) it was 122% (inactive); in [9] (at 0.0195 µM, OCI-P5x cells, with rucaparib 20 µM, 100% = cells with rucaparib alone) it was 102% (inactive); in assay [9] (at 0.0195 µM, OCI-P5x cells, without rucaparib), 96.2% (active); in assay [9] (at 0.0781 µM, OCI-C5x cells, with rucaparib 10 µM, 100% = cells with rucaparib alone) it was 113% (inactive); in [9] (at 0.0781 µM, OCI-C5x cells, without rucaparib) it was 116% (inactive). Moreover, the viability in assay [9] (at 0.0781 µM, OCI-P5x cells, with rucaparib 20 µM, 100% = cells with rucaparib alone) was 110% (inactive); in assay [9] (at 0.0781 µM, OCI-P5x cells, without rucaparib), 101% (inactive); in assay [9] (at 0.313 µM, OCI-C5x cells, with rucaparib 10 µM, 100% = cells with rucaparib alone) it was 109% (inactive); in assay [9] (at 0.313 µM, OCI-C5x cells, without rucaparib) it was 129% (inactive); in [9] (at 0.313 µM, OCI-P5x cells, with rucaparib 20 µM, 100% = cells with rucaparib alone) it was 117% (inactive); in [9] (at 0.313 µM, OCI-P5x cells, without rucaparib) it was 107% (inactive). Besides, the viability in assay [9] (at 1.25 µM, OCI-C5x cells, with rucaparib 10 µM, 100% = cells with rucaparib alone) was 114% (inactive); in [9] (at 1.25 µM, OCI-C5x cells, without rucaparib), 122% (inactive); in assay [9] (at 1.25 µM, OCI-P5x cells, with rucaparib 20 µM, 100% = cells with rucaparib alone), 115% (inactive); in assay [9] (at 1.25 µM, OCI-P5x cells, without rucaparib), 109% (inactive); in assay [9] (at 5 µM, OCI-C5x cells, with rucaparib 10 µM, 100% = cells with rucaparib alone), 129% (inactive); in assay [9] (at 5 µM, OCI-C5x cells, without rucaparib), 135% (inactive). Besides, the viability was 141% (inactive) in assay [9] (at 5 µM, OCI-P5x cells, with rucaparib 20 µM, 100% = cells with rucaparib alone) and 109% (inactive) in [9] (at 5 µM, OCI-P5x cells, without rucaparib).

For the origin of these results see PubChem BioAssay.
